An excerpt weighted towards active compounds, which were near 15% of everything screened.
TDP1 cell noCPT = qHTS for Inhibitors of human tyrosyl-DNA phosphodiesterase 1 (TDP1): qHTS in cells in absence of CPT | DT40 Tdp1-/- hTDP1 cells, no CPT, ATP luminescence, 48 h | Potency, µM (titrated, usually from 46.2 µM), hits mostly inhibitors | hit rate 15% among 420,000 | AID 686978, 2013; further: nearly all actives have a fitted effect of over 55% in size
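Camptothecin absent (DMSO only). Human TDP1-complemented DT40 knockout cells, 400 cells/well, 37 °C for minimum 48 hr; ATP measured via CellTiter-Glo, 30 min dark incubation, luminescence.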
ELG1 repair inh = ELG1-dependent DNA repair inhibition | HEK293T ELG1-luciferase reporter, luminescence, 16 h; DNA damage induced by 5-fluorouridine | Potency, µM (titrated, usually from 46.1 µM), hits mostly inhibitors | hit rate 2.3% among 330,000; further: nearly all actives have a fitted effect of over 55% in size
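Step one: seed 2,000 cells per well. Step two: pin-transfer compound or DMSO alongside 5-fluorouridine. Step three: incubate 16 hr, 37 °C, 5% CO2. Step four: add ONE-Glo, wait 30 min, read luminescence.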
DT40 TDP1 CPT = DT40-hTDP1 cell growth loss with CPT | hit rate 12% among 420,000 | Potency, µM (titrated, usually from 46.2 µM), usual class: inhibitors | chicken DT40 Tdp1-/-;hTDP1 cells + 20 nM CPT, ATP luminescence, 48 h; further: nearly all actives have a fitted effect of over 55% in size
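Chicken DT40 Tdp1-/- cells complemented with human TDP1, 400 cells/well, exposed to compounds plus 20 nM camptothecin for at least 48 h at 37 C; viability read as ATP content by CellTiter-Glo luminescence.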
Gal4-VP16 FLuc = Gal4-VP16 reporter inhibition counter-screen | Drosophila S2 Gal4-VP16 UAS-luciferase, luminescence, 20 h | Potency, µM (titrated, usually from 53.6 µM), hits mostly inhibitors | hit rate 3.5% among 310,000 | AID 2546;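 further: Gal4-VP16 expression switched on by copper sulfate through the metallothionein promoter; nearly all actives have a fitted effect of over 50% in size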
RORg inh = ROR gamma (mouse) transcription inhibition; Drosophila S2 Gal4-RORgamma UAS-luciferase reporter, 20 h; AID 2551; Potency, µM (top dose mostly 53.6 µM), most hits filed as inhibitors; hit rate 5.4% among 310,000; P51450; further: nearly all actives have a fitted effect of over 60% in size
Target sequence (P51450 whole entry, looked up, the tested form may be a part): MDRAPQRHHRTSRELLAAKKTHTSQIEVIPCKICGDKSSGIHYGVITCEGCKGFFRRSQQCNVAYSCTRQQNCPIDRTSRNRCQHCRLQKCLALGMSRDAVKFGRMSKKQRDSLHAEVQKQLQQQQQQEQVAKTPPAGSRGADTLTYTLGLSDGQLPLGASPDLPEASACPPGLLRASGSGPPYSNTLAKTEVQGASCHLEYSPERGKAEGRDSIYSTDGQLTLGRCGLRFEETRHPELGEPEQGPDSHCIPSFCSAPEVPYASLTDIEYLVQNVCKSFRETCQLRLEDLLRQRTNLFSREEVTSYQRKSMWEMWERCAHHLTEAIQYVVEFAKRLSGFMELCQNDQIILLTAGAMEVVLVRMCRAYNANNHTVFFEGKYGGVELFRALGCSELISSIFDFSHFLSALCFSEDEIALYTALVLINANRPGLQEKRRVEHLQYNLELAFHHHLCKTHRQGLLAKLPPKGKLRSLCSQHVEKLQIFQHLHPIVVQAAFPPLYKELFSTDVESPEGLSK
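ROR gamma transcriptional activity was tracked as Gal4-UAS luciferase output in stably transfected Drosophila Schneider cells, with compound added 1 hr before 700 uM copper sulfate induction and a 20 hr ambient-temperature incubation.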
ALOX12 inh = blocks human arachidonate 12S-lipoxygenase. P18054. purified 12hLO, xylenol orange hydroperoxide absorbance. Potency, µM (titrated, usually from 108 µM), usual class: inhibitors. hit rate 1.1% among 580,000. AID 1671190
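Purified human 12hLO at 150 nM in 25 mM Hepes, 0.01% Triton X-100, pH 7.0, preincubated 15 min at room temperature with compound. Reaction started with 40 uM arachidonic acid, 30 min at room temperature. Hydroperoxide measured by Fe-xylenol orange, 573/405 nm absorbance ratio.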
Hits are given with their value; – = inactive; ? = inconclusive; · = no result shown; [ ] = remark or other dose. The call rests on the fitted dose curve; in most records, active means well fitted curve in the direction sought with a large enough effect; inconclusive means small, poorly fitted or top-dose-only effect, or another doubt; inactive means no such curve, though single readings can be large; an effect the other way counts as inactive or inconclusive.

SMILES	TDP1 cell noCPT	ELG1 repair inh	DT40 TDP1 CPT	Gal4-VP16 FLuc	RORg inh	ALOX12 inh
O=C(COC(=O)COc1ccc(Cl)cc1)Nc1cccnc1Cl	–	·	–	·	·	–
COc1cc(OC)c(OC)cc1/C=N/NC(=S)NCC1CCCO1 (configuration not stated)	?	18µM	7.3µM	14µM	6.3µM	–
Cc1onc(-c2c(F)cccc2Cl)c1C(=O)OCn1nnc2ccccc2c1=O	23µM	?	?	–	–	–
O=C(NCc1ccccc1)c1cnc2n1CCN(Cc1ccc3c(c1)CCO3)CC2	·	·	·	·	·	–
CCC[C@@H](CNC)NC[C@H](Cc1ccccc1)NCCCCc1ccccc1	11.6µM	–	9.2µM	–	–	–
O=C(C1CCN(S(=O)(=O)c2ccccc2)CC1)N1CCN(Cc2ccccc2)CC1	?	–	?	–	–	–
Cc1nc(NCc2ccco2)sc1C(=O)NCC(C)C	·	·	·	·	·	–
COC(=O)c1cc(OC)c(OC)cc1NC(=O)c1c(-c2ccccc2Cl)noc1C	13µM	–	18µM	–	–	–
CC(=O)N1CCC(Cc2ccc(C(=O)Nc3ccc(C)cc3)cc2)CC1	·	·	·	·	·	–
COc1cccc(CNC(=O)CC2CCOCC2)c1OC	·	·	·	·	·	–
O=[N+]([O-])c1ccc(/C=N/NC(=S)Nc2ccccc2C(F)(F)F)o1	13µM	–	8.2µM	?	11µM	?
CCCCCCc1nc2ccccc2c(=O)n1NC(=O)c1c(O)c2c(n(CC(C)C)c1=O)CCCC2	3.26µM	–	4.61µM	–	–	–
CN(C)c1cccc(NC(=O)C2Cc3c(-c4ccc(Cl)cc4)ccnc3O2)c1 (configuration not stated)	?	·	?	·	·	–
Cc1ccc(/C=N/NC(=O)c2cccc(S(=O)(=O)Nc3ccccc3Cl)c2)o1	–	–	–	?	12.6µM	–
Clc1ccc(CN2C3=NCCCN3c3ccccc32)cc1	21µM	?	26µM	–	–	–
COC(CNC(=O)CNC(=O)OCc1ccccc1)c1ccccc1 (configuration not stated)	·	·	·	·	·	–
C/C=C/c1ccc2c(c1)O[C@H](CN(C)C(=O)NC1CCCC1)[C@H](C)CN([C@H](C)CO)S2(=O)=O	21µM	·	18µM	·	·	–
COc1ccccc1CN(Cc1nc2ccccc2c(=O)[nH]1)C(=O)Nc1ccccc1	3.5µM	?	3.5µM	?	10µM	–
O=C(Nc1ccnn1C1CCN(C(=O)c2ccc3n[nH]nc3c2)CC1)C1CC1	·	·	·	·	·	–
COc1cccc(-c2nnnn2[C@H]2CO[C@H]3[C@@H]2OC[C@@H]3NC(=O)c2ccc(N(C)C)cc2)c1	·	·	·	·	·	–
Cc1ccc(O)c(C(=O)N(C)Cc2c(F)cccc2Cl)c1	·	·	·	·	·	40µM
CCN(CCC#N)c1ccc(/C=C/c2ccnc3ccccc23)cc1	20µM	·	?	·	·	·
COc1ccc(NC(=O)C2Cc3c(-c4ccc(NC(C)=O)cc4)ccnc3O2)cn1 (configuration not stated)	11.6µM	·	8.2µM	·	·	?
COCCNC(=O)/C(C#N)=C/C=C/c1ccccc1[N+](=O)[O-]	7.3µM	?	10µM	–	13µM	–
C=CCNc1nc2c(c(=O)n(C)c(=O)n2C)n1CC	–	–	–	–	–	–
SMILES	TDP1 cell noCPT	ELG1 repair inh	DT40 TDP1 CPT	Gal4-VP16 FLuc	RORg inh	ALOX12 inh
Cc1cc(S(=O)(=O)N(C)C)c(C)cc1Br	·	·	·	·	·	–
O=C(NCCC1CCCCN1S(=O)(=O)c1ccc(Cl)cc1)C(=O)NCc1ccncc1 (configuration not stated)	?	–	?	·	·	–
CO[C@H]1C(=O)N(C2CCN(C(=O)Nc3ccccc3)CC2)[C@H]1c1ccncc1	·	·	·	·	·	–
CS(=O)(=O)N1CCc2cc(C(=O)Nc3ccc(-c4nnc5n4CCCCC5)cc3)ccc21	·	·	·	·	·	–
Cc1cnc(NC(=O)c2[nH]c3c(c2C)C(=O)CCC3)s1	·	·	·	·	·	–
Cc1ccc(-n2c(=S)[nH]c3nc4c(cc3c2=O)COC(C)(C)C4)cc1	–	–	–	?	3.5µM	–
O=C(NCCc1ccccc1)N(C1CCOCC1)C1CCN(CC2CCCCC2)CC1	·	·	·	·	·	–
Cc1ccccc1NC(=O)COC(=O)c1ccc(S(C)(=O)=O)c([N+](=O)[O-])c1	3.98µM	?	2.51µM	?	14.1µM	–
CCCCCC(=O)N1C[C@H](O)[C@@H](n2cc(-c3ccc(F)cc3)nn2)C[C@@H]1c1ccc(Cl)cc1	18µM	·	18µM	·	·	–
Cc1c(CC(=O)NCCc2ccc(Cl)cc2)c(=O)oc2c(C)c(O)ccc12	·	·	·	·	·	–
NS(=O)(=O)c1cc(C(=O)OCC(=O)Nc2ccccc2[N+](=O)[O-])ccc1Cl	–	–	–	–	–	–
CC(C)(C)C1CCC(=NNC(=O)C2CC2)CC1 (configuration not stated)	·	·	·	·	·	–
CC1=NOC(=O)/C1=C\c1ccc(-c2cc(Cl)ccc2Cl)o1	?	?	?	–	–	2.2µM
CCOc1ccccc1N1CCN(C(=O)CNC(=O)c2sc3ccccc3c2Cl)CC1	23.1µM	?	?	–	–	–
CC(=O)N[C@@H](c1ccccc1)[C@]1(C)C[C@H]1[C@@H](C)C(=O)Nc1ccc2ccccc2c1	·	·	·	–	0.35µM	·
CCCCn1c(SCC(=O)N2CCCc3ccccc32)nc2c1c(=O)n(C)c(=O)n2C	22µM	–	18µM	–	–	–
COc1ccc2[nH]c(C[C@@H]3C[C@@H](C(C)C)[C@H](CNC(=O)C4CCC4)C=C3C)nc2n1	·	·	·	·	·	–
Cc1ccc(C)c(N2CCN(C(=O)C3CCN(c4nc5ccc(C)cc5[nH]4)CC3)CC2)c1	2.3µM	·	4.1µM	·	·	?
Cc1ccc(CN2CCCC(c3nc(-c4cccnc4)no3)CCNC(=O)CC2)o1 (configuration not stated)	·	·	·	·	·	–
COc1ccc(-c2cc(C(F)(F)F)nc(SCC(=O)Nc3ccc(C(C)=O)cc3)n2)cc1	?	·	21µM	·	·	–
